From the supplement of paper PMC8540655
Unmarked numbers belong to inactive results.

These compounds were tested on Aedes aegypti larvae (assay: larval motility relative to same well at 0 h (fraction); higher = more motile (less active compound), active = 0.4 or less). Settings: 10 µM; 2 h.
Description: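 MMV Pandemic Response Box compounds were tested at 10 µM (1% v/v DMSO) on Aedes aegypti larvae (18-24 h after hatching, about 10 per well, 96-well plates). Motility was quantified with INVAPP (200-frame movies) at 0, 2 and 24 h. Each well's motility was divided by its own 0 h score, and the median of 3 independent screens is reported.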

First: C/C(=N\NC(=O)C1CC1c1ccccc1)c1ccc(NC(=O)c2ccco2)cc1 (stereo not given)
Second: CC(C)(C)c1ccc(C(=O)NC(=O)N2CCCc3ccccc32)cc1
The larval motility of the first is lower: 0.804 for the first, 0.973 for the second.

First: CCOC(=O)/C=C/[C@H](C[C@@H]1CCNC1=O)NC(=O)[C@@H](CC(=O)[C@@H](NC(=O)c1cc(C)on1)C(C)C)Cc1ccc(F)cc1
Second: CCc1ccc(C2CC(C(F)(F)F)n3ncc(C(=O)NCc4ccc(OC)cc4)c3N2)cc1 (stereo not given)
The larval motility of the first is higher: 1.26 for the first, 0.923 for the second.

First: CC[C@H]1OC(=O)[C@H](C)[C@@H](O[C@H]2C[C@@](C)(OC)[C@@H](O)[C@H](C)O2)[C@H](C)[C@@H](O[C@@H]2O[C@H](C)C[C@H](N(C)C)[C@H]2O)[C@](C)(O)C[C@@H](C)C(=O)[C@H](C)[C@@H](O)[C@]1(C)O
Second: Cc1onc(-c2ccccc2Cl)c1C(=O)N[C@@H]1C(=O)N2[C@@H]1SC(C)(C)[C@@H]2C(=O)O
The larval motility of the first is lower: 1.03 for the first, 1.22 for the second.

Going from `Cc1ccc(C)c(OCCCCCCN2C[C@H](O)[C@@H](O)[C@H](O)[C@H]2CO)c1` to `CCO/N=C/c1ccc(OCCCCN2CCN(c3ccncc3)C2=O)cc1`, the larval motility rises from 0.635 to 1.36.

Going from `O[C@@](Cn1cnnn1)(c1ccc(F)cc1F)C(F)(F)c1ccc(-c2ccc(OCC(F)(F)F)cc2)cn1` to `COc1ccc(-n2cnc3cc(NCc4ccco4)ccc32)cc1`, the larval motility rises from 0.718 to 0.835.

Going from `CC[C@@H]1C(=O)OC[C@@H]1Cc1cncn1C` to `CCCc1ccc(-c2cc3cn([C@H]4C[C@H](O)[C@@H](CO)O4)c(=O)nc3o2)cc1`, the larval motility falls from 1.22 to 0.729.

First: C[C@@H](NC(=O)c1ccccc1-c1ccccc1)B(O)O
Second: O=C(O)CCNC(=O)c1ccccc1
The larval motility of the first is lower: 0.616 for the first, 0.977 for the second.

First: NCc1ccc(S(N)(=O)=O)cc1
Second: CN(C)CCNC(=O)c1cccc2cccnc12
The larval motility of the first is lower: 0.675 for the first, 0.941 for the second.

Compared with `NC(=S)N/N=C/c1ncccc1N`, `NC(=O)c1cnccn1` is lower in larval motility: 0.987 for the first, 0.745 for the second.

Compared with `COc1ccc(C2=CC(c3c(F)cccc3Cl)n3ncnc3N2)cc1` (stereo not given), `CC(C)=CCC/C(C)=C/CNCCNC1C2CC3CC(C2)CC1C3` (stereo not given) is higher in larval motility: 0.637 for the first, 0.85 for the second.

Same assay, conditions: 10 µM; 24 h

First: C/C(=N\NC(=O)C1CC1c1ccccc1)c1ccc(NC(=O)c2ccco2)cc1 (stereo not given)
Second: CC(C)(C)c1ccc(C(=O)NC(=O)N2CCCc3ccccc32)cc1
The larval motility of the first is higher: 0.958 for the first, 0.629 for the second.

First: CCOC(=O)/C=C/[C@H](C[C@@H]1CCNC1=O)NC(=O)[C@@H](CC(=O)[C@@H](NC(=O)c1cc(C)on1)C(C)C)Cc1ccc(F)cc1
Second: CCc1ccc(C2CC(C(F)(F)F)n3ncc(C(=O)NCc4ccc(OC)cc4)c3N2)cc1 (stereo not given)
The larval motility of the first is lower: 1.09 for the first, 1.29 for the second.

Going from `CC[C@H]1OC(=O)[C@H](C)[C@@H](O[C@H]2C[C@@](C)(OC)[C@@H](O)[C@H](C)O2)[C@H](C)[C@@H](O[C@@H]2O[C@H](C)C[C@H](N(C)C)[C@H]2O)[C@](C)(O)C[C@@H](C)C(=O)[C@H](C)[C@@H](O)[C@]1(C)O` to `Cc1onc(-c2ccccc2Cl)c1C(=O)N[C@@H]1C(=O)N2[C@@H]1SC(C)(C)[C@@H]2C(=O)O`, the larval motility rises from 0.824 to 1.24.

Compared with `Cc1ccc(C)c(OCCCCCCN2C[C@H](O)[C@@H](O)[C@H](O)[C@H]2CO)c1`, `CCO/N=C/c1ccc(OCCCCN2CCN(c3ccncc3)C2=O)cc1` is higher in larval motility: 0.552 for the first, 1.3 for the second.

Going from `O[C@@](Cn1cnnn1)(c1ccc(F)cc1F)C(F)(F)c1ccc(-c2ccc(OCC(F)(F)F)cc2)cn1` to `COc1ccc(-n2cnc3cc(NCc4ccco4)ccc32)cc1`, the larval motility rises from 0.564 to 1.63.

Going from `CC[C@@H]1C(=O)OC[C@@H]1Cc1cncn1C` to `CCCc1ccc(-c2cc3cn([C@H]4C[C@H](O)[C@@H](CO)O4)c(=O)nc3o2)cc1`, the larval motility falls from 0.972 to 0.902.

Going from `C[C@@H](NC(=O)c1ccccc1-c1ccccc1)B(O)O` to `O=C(O)CCNC(=O)c1ccccc1`, the larval motility rises from 0.615 to 1.03.

First: NCc1ccc(S(N)(=O)=O)cc1
Second: CN(C)CCNC(=O)c1cccc2cccnc12
The larval motility of the first is lower: 0.66 for the first, 0.825 for the second.

Going from `NC(=S)N/N=C/c1ncccc1N` to `NC(=O)c1cnccn1`, the larval motility rises from 0.773 to 1.

First: COc1ccc(C2=CC(c3c(F)cccc3Cl)n3ncnc3N2)cc1 (stereo not given)
Second: CC(C)=CCC/C(C)=C/CNCCNC1C2CC3CC(C2)CC1C3 (stereo not given)
The larval motility of the first is lower: 0.619 for the first, 0.924 for the second.
